Measured values reported in PubChem BioAssay AID1220 (Sanford-Burnham Center for Chemical Genomics, 2008).
The whole screen tested about 190,000 compounds, of which about 1,300 (0.68%) were called active. This is one part of a sample in which actives are shown more often than they occur. Rule as the data show it: active = inhibition above about 50%; inactive = the rest.

Target: Mannose-6-phosphate isomerase (Homo sapiens) (UniProt P34949)
Test: human PMI inhibitors, high substrate, primary screen, biochemical, fluorescence intensity, high mannose 6-phosphate (AID 1220)
Settings: recombinant PMI enzyme, coupled fluorescence intensity; at 20 µM; active compounds read high

Chain of Mannose-6-phosphate isomerase (Homo sapiens) (P34949 whole entry, looked up): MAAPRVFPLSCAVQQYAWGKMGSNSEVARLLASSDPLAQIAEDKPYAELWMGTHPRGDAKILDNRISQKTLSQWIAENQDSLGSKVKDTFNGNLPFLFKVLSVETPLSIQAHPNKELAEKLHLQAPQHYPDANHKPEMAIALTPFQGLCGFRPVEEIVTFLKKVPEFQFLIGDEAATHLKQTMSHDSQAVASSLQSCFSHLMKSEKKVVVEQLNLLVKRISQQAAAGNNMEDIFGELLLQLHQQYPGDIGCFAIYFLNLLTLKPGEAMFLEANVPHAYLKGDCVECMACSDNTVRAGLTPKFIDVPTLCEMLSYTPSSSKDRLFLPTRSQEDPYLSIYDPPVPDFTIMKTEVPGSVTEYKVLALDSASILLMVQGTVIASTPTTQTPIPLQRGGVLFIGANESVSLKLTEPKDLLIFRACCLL

Row | Compound | inhibition
1 | COc1ccc(N/C(C)=C/C(=S)Nc2ccccc2)cc1 | 50.1% (active)
2 | O=C(/C=C/c1ccccc1Cl)Nc1ccncc1 | -5.1% (inactive)
3 | COc1ccc(C=C(c2nc3ccccc3s2)c2nc3ccccc3s2)cc1O | 31.1% (inactive)
4 | CC(C)(C)c1csc(NC(=O)Nc2ccccc2)n1 | 7.8% (inactive)
5 | O=C1C(Cl)=C(NCC2CCCO2)C(=O)N1c1ccccc1 (stereo not drawn) | 2.7% (inactive)
6 | C=CCN1C(=NC(=O)CCC)SC2CS(=O)(=O)CC21 (stereo not drawn) | -8.2% (inactive)
7 | Nc1ccc2nn(-c3cccc4ccccc34)nc2c1 | 62.8% (active)
8 | COc1cc(OC)c(-c2nnc3n(CCc4ccccc4)c(=O)c4ccccc4n23)cc1OC | 10.4% (inactive)
9 | O=C(CCN1C(=O)COc2ccccc21)NCCC1=CCCCC1 | 19.9% (inactive)
10 | CN(C)c1cccc2c(/C=N/O)ccc(N(C)C)c12 | 51.7% (active)
11 | CCOC(=O)N1CCN(c2cc(=O)n(-c3ccccc3C)c(=O)[nH]2)CC1 | -8% (inactive)
12 | CN(C)C(=S)Nc1ccc2c(c1)OCO2 | 11.8% (inactive)
13 | CC1(C)CC2CC(C)(CN2C(=O)C23CCC(C)(C(=O)O2)C3(C)C)C1 (stereo not drawn) | 9.1% (inactive)
14 | O=C(Nc1ccccc1)c1ccc(NCCN2CCOCC2)c(S(=O)(=O)N2CCOCC2)c1 | 1.4% (inactive)
15 | NS(=O)(=O)c1ccc(CCNC(=O)COC(=O)/C=C/c2ccc(Cl)cc2)cc1 | 0.2% (inactive)
16 | CCOc1ccc(C(=O)N[C@H](C(=O)Nc2ccc(OC)c(S(=O)(=O)N3CCOCC3)c2)C(C)C)cc1 | 10.3% (inactive)
17 | NC(=O)C1=C[C@@H](c2ccccc2)C[C@@H](OCc2ccc(CO)cc2)O1 | 66% (active)
18 | O=C(CN1CCOCC1)Nc1ccc2c(c1)OCO2 | 4.7% (inactive)
19 | Cc1cc(C)nc(NS(=O)(=O)c2ccc(NC(=O)CN3C(=O)C4CC=CCC4C3=O)cc2)n1 (stereo not drawn) | -7.4% (inactive)
20 | O=C(O)C1=C[C@@H](c2ccc(C(F)(F)F)cc2)C[C@@H](OCc2ccc(CO)cc2)O1 | -0.6% (inactive)
21 | CC(=O)N1CCN(C(=S)c2cccc([N+](=O)[O-])c2)CC1 | -0.6% (inactive)

Row | Compound | inhibition
22 | COc1ccc(-n2c3nc4ccccc4nc3c3c(=N)oc(C)nc32)cc1 | 55.9% (active)
23 | Cc1cc(C)n(C(=O)CCCCCC(=O)n2nc(C)cc2C)n1 | -6.2% (inactive)
24 | CCOC(=O)c1cc2c(ccn2C)n1Cc1ccccc1C | 22.3% (inactive)
25 | COc1ccc(CC(=O)NC2CC(C)(C)NC(C)(C)C2)cc1 | -9% (inactive)
26 | CC(=O)N(C)c1ccc(NC(=S)Nc2cccc3ccccc23)cc1 | 55.1% (active)
27 | CCCc1nc2c(sc3nc4c(cc32)COC(C)(C)C4)c(=O)n1CCN(CC)CC | -0.7% (inactive)
28 | Cc1c(NC(=O)CN2c3cccc4cccc(c34)S2(=O)=O)c(=O)n(-c2ccccc2)n1C | 5% (inactive)
29 | Cc1ccc(C)c(NC(=O)CSc2n[nH]c(-c3ccncc3)n2)c1 | 4.4% (inactive)
30 | Cc1ccc(NC(=O)c2cc3ccccc3o2)cc1S(=O)(=O)N(C)C | 36.9% (inactive)
31 | COc1ccccc1-n1cnnc1SCC(=O)N1CCN(S(=O)(=O)c2ccccc2)CC1 | 4.9% (inactive)
32 | COc1ccc(-n2c(NC(=O)c3ccc(Br)o3)c(C#N)c3nc4ccccc4nc32)cc1 | 66.9% (active)
33 | N#C/C(=C\c1ccc(-c2ccccc2[N+](=O)[O-])o1)C(=O)Nc1nc(-c2cccs2)cs1 | 53.1% (active)
34 | O=c1[nH]ncc(N2CCCCC2)c1Cl | 12.3% (inactive)
35 | CCN(CC)S(=O)(=O)c1cccc(C(=O)OCC(=O)NC(C)c2ccccc2)c1 (stereo not drawn) | -2.8% (inactive)
36 | O=C(COC(=O)COc1ccccc1[N+](=O)[O-])NC1CCCC1 | -5.1% (inactive)
37 | CC(=O)NC(Cc1cc(C)ccc1C)C(=O)N1CCN(C(=O)c2ccccc2Br)CC1 (stereo not drawn) | -3.4% (inactive)
38 | O=C(c1ccc2c3c(cccc13)CC2)C1CCCN(Cc2ccncc2)C1 (stereo not drawn) | -2.1% (inactive)
39 | O=C(NC(=S)Nc1cccc2ncccc12)c1ccccc1 | 30.3% (inactive)
40 | C=CCc1c(OC)ccc2ccc(=O)oc12 | 0.3% (inactive)
41 | Nc1ccc2c(c1)-c1ccccc1S(=O)(=O)N2 | 52.3% (active)
42 | O=C(CSc1ccc(Cl)cc1)Nc1cccc(-c2nc3ncccc3o2)c1 | -3.6% (inactive)

Row | Compound | inhibition
43 | CC(C)(C)NC(=O)NC(=O)COC(=O)c1cccc(F)c1 | 10.3% (inactive)
44 | NC1=Nc2cccc3cccc1c23 | 60% (active)
45 | COc1ccc(C(=O)CCNc2ccc(C)c(Cl)c2)cc1 | 0.5% (inactive)
46 | CCOCCCNS(=O)(=O)c1ccc(NC(=O)C2CC(=O)N(c3ccc(C)cc3)C2)cc1 (stereo not drawn) | 6% (inactive)
47 | O=C(c1cnc2n(c1=O)CCS2)N(c1ccccc1)C1CCCCC1 | -10.4% (inactive)
48 | CC(SC1CCCC1)C(=O)Nc1ccnn1C(C)C (stereo not drawn) | -2.4% (inactive)
49 | CC(C)(C)c1ccc2c(c1)N(CC(=O)O)C(=O)CO2 | -8.3% (inactive)
50 | Cn1c(Cn2c(=O)sc3ccccc32)nnc1SCC(=O)NCC1CCCO1 (stereo not drawn) | 2.5% (inactive)
51 | CC1Oc2ccccc2N(CC(=O)NCc2cccs2)C1=O (stereo not drawn) | 5.4% (inactive)
52 | N#CC1=C(N)Oc2c(O)cc3ccccc3c2C1c1ccsc1 (stereo not drawn) | 30.3% (inactive)
53 | CCOc1ccccc1-n1cnc2cc(C(=O)NCc3ccco3)ccc21 | -4.7% (inactive)
54 | CC1=CC(C)(C)Nc2ccc(OC(=O)C(C)N3C(=O)c4ccccc4C3=O)cc21 (stereo not drawn) | 24.3% (inactive)
55 | Cc1n[nH]c(=S)n1/N=C/c1ccc(-c2ccccc2[N+](=O)[O-])o1 | 21.2% (inactive)
56 | COc1ccc(CCn2c(=O)[nH]c3cc(C(=O)NCCc4ccccc4)ccc3c2=O)cc1OC | -2.6% (inactive)
57 | COCCn1c(Cc2ccccc2)nnc1SCC(=O)NC(C)(C)C | -1.6% (inactive)
58 | Cc1cccc(N2CCN(C(=S)Nc3ccc4nc(N5CCN(C)CC5)cc(C)c4c3)CC2C)c1 (stereo not drawn) | 17.5% (inactive)
59 | Nc1ccc(Cc2ccc(N)c(O)c2)cc1O | 46.8% (inactive)
60 | O=C(NC1CCCCC1)C(c1ccco1)N(Cc1ccco1)C(=O)c1ccco1 (stereo not drawn) | -4.5% (inactive)
61 | CN1CCc2ccccc2C1C1CCNCC1 (stereo not drawn) | 8.3% (inactive)
62 | NC(=O)c1c(NC(=S)Nc2ccc(F)cc2)sc2c1CCCC2 | 2.3% (inactive)
63 | CC(=O)Nc1c(NC(=O)CC#N)[nH]c2c(c1=O)c(=O)n(C)c(=O)n2C | 15.1% (inactive)
